# Laboratory results as given in PubChem BioAssay AID1159580 (chemical genetic matrix, 2015).
# Hit rate of the full screen: of about 5,500 compounds, about 2,000 (36%) were called active. About 18% were inconclusive and are not listed. The list shows a part of the results. A number with no mark means an inactive call. Cut-off read from the data, not from the text of the source: active = normalized growth mostly below about 0.91 (no sharp cut-off); inconclusive = no clear call, values can overlap the other calls; inactive = mostly above about 0.92.
# Assay: chemical genetic growth profiling, strain panel (AID 1159580);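 note: tested at 20 µM; growth read once vehicle control cultures reached saturation at 30 °C; 1 = growth at the plate median or of vehicle wells; lower values mean less growth of the strain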
# Settings: growth OD
# [1] = S. cerevisiae deletion strains, locus YDL101C, strain DUN1, active compounds read low
# [2] = S. cerevisiae deletion strains, locus YHR030C, strain SLT2, active compounds read low
structure (smiles),measurement,setting,value
O=S(=O)(NCCc1ccncc1)c1cc(C(F)(F)F)cc(C(F)(F)F)c1,normalized growth,"S. cerevisiae deletion strains, locus YAL013W, strain DEP1, active compounds read low",1
same,normalized growth,"S. cerevisiae deletion strains, locus YBR229C, strain ROT2, active compounds read low",0.988
same,normalized growth,"S. cerevisiae deletion strains, locus YCL061C, strain MRC1, active compounds read low",0.963
same,normalized growth,[1],0.966
same,normalized growth,"S. cerevisiae deletion strains, locus YDR150W, strain NUM1, active compounds read low",0.913
same,normalized growth,"S. cerevisiae deletion strains, locus YEL061C, strain CIN8, active compounds read low",1
same,normalized growth,"S. cerevisiae deletion strains, locus YGR078C, strain PAC10, active compounds read low",0.987
same,normalized growth,[2],1.01
same,normalized growth,"S. cerevisiae deletion strains, locus YHR087W, strain rtc3, active compounds read low",1.07
same,normalized growth,"S. cerevisiae deletion strains, locus YJL187C, strain SWE1, active compounds read low",1.01
same,normalized growth,"S. cerevisiae deletion strains, locus YJR043C, strain POL32, active compounds read low",0.964
same,normalized growth,"S. cerevisiae deletion strains, locus YJR075W, strain HOC1, active compounds read low",1.02
same,normalized growth,"S. cerevisiae deletion strains, locus YKL190W, strain CNB1, active compounds read low",1.01
same,normalized growth,"S. cerevisiae deletion strains, locus YLR039C, strain RIC1, active compounds read low",0.976
same,normalized growth,"S. cerevisiae deletion strains, locus YLR058C, strain SHM2 (second series), active compounds read low",1
same,normalized growth,"S. cerevisiae deletion strains, locus YLR085C, strain ARP6, active compounds read low",1.05
same,normalized growth,"S. cerevisiae deletion strains, locus YLR262C, strain YPT6, active compounds read low",1.03
same,normalized growth,"S. cerevisiae deletion strains, locus YML094W, strain GIM5, active compounds read low",1.02
same,normalized growth,"S. cerevisiae deletion strains, locus YMR219W, strain ESC1, active compounds read low",0.993
same,normalized growth,"S. cerevisiae deletion strains, locus YMR263W, strain SAP30, active compounds read low",1.01
same,normalized growth,"S. cerevisiae deletion strains, locus YNL128W, strain TEP1, active compounds read low",0.989
same,normalized growth,"S. cerevisiae deletion strains, locus YNL153C, strain GIM3, active compounds read low",0.994
same,normalized growth,"S. cerevisiae deletion strains, locus YNL298W, strain CLA4 (second series), active compounds read low",0.986
same,normalized growth,"S. cerevisiae deletion strains, locus YNL322C, strain KRE1, active compounds read low",1
same,normalized growth,"S. cerevisiae deletion strains, locus YNR030W, strain Alg12, active compounds read low",1.03
same,normalized growth,"S. cerevisiae deletion strains, locus YOL006C, strain TOP1, active compounds read low",0.976
same,normalized growth,"S. cerevisiae deletion strains, locus YPL055C, strain LGE1, active compounds read low",1.02
same,normalized growth,"S. cerevisiae deletion strains, locus YPL241C, strain CIN2, active compounds read low",0.98
same,normalized growth,"S. cerevisiae deletion strains, locus YPR135W, strain CTF4, active compounds read low",0.942
same,normalized growth,"S. cerevisiae strains, strain wild type, active compounds read low",0.979
O=S(=O)(Nc1csc(C(F)(F)F)c1-c1ccccc1)c1cc(Br)c(Br)s1,normalized growth,"S. cerevisiae deletion strains, locus YAR019C, strain CDC15, active compounds read low",0.957
same,normalized growth,"S. cerevisiae deletion strains, locus YBL105C, strain PKC1, active compounds read low",0.952
same,normalized growth,"S. cerevisiae deletion strains, locus YBR135W, strain CKS1, active compounds read low",0.96
same,normalized growth,"S. cerevisiae deletion strains, locus YBR136W, strain MEC1, active compounds read low",0.93
same,normalized growth,"S. cerevisiae deletion strains, locus YBR160W, strain CDC28, active compounds read low",0.961
same,normalized growth,"S. cerevisiae deletion strains, locus YDL017W, strain CDC7, active compounds read low",0.955
same,normalized growth,"S. cerevisiae deletion strains, locus YDL028C, strain MPS1, active compounds read low",0.935
same,normalized growth,[1],0.968
same,normalized growth,"S. cerevisiae deletion strains, locus YDL108W, strain KIN28, active compounds read low",0.939
same,normalized growth,"S. cerevisiae deletion strains, locus YDL132W, strain cdc53, active compounds read low",0.971
same,normalized growth,"S. cerevisiae deletion strains, locus YDL214C, strain PRR2, active compounds read low",0.927
same,normalized growth,"S. cerevisiae deletion strains, locus YDR052C, strain DBF4, active compounds read low",0.961
same,normalized growth,"S. cerevisiae deletion strains, locus YDR054C, strain cdc34, active compounds read low",0.96
same,normalized growth,"S. cerevisiae deletion strains, locus YDR226W, strain ADK1, active compounds read low",0.953
same,normalized growth,"S. cerevisiae deletion strains, locus YDR477W, strain SNF1, active compounds read low",0.91
same,normalized growth,"S. cerevisiae deletion strains, locus YER123W, strain YCK3, active compounds read low",0.899
same,normalized growth,"S. cerevisiae deletion strains, locus YER133W, strain GLC7, active compounds read low",0.959
same,normalized growth,"S. cerevisiae deletion strains, locus YFL009W, strain cdc4, active compounds read low",0.968
same,normalized growth,"S. cerevisiae deletion strains, locus YFL029C, strain CAK1, active compounds read low",0.949
same,normalized growth,"S. cerevisiae deletion strains, locus YFR003C, strain YPI1, active compounds read low",0.961
same,normalized growth,"S. cerevisiae deletion strains, locus YFR019W, strain FAB1, active compounds read low",0.852
same,normalized growth,"S. cerevisiae deletion strains, locus YFR028C, strain CDC14, active compounds read low",0.974
same,normalized growth,"S. cerevisiae deletion strains, locus YGR040W, strain KSS1, active compounds read low",0.912
same,normalized growth,"S. cerevisiae deletion strains, locus YGR052W, strain FMP48, active compounds read low",0.873
same,normalized growth,"S. cerevisiae deletion strains, locus YGR092W, strain DBF2, active compounds read low",0.804
same,normalized growth,[2],0.305 (active)
same,normalized growth,"S. cerevisiae deletion strains, locus YHR079C, strain IRE1, active compounds read low",0.814
same,normalized growth,"S. cerevisiae deletion strains, locus YHR082C, strain KSP1, active compounds read low",0.654
same,normalized growth,"S. cerevisiae deletion strains, locus YHR205W, strain SCH9, active compounds read low",0.887
same,normalized growth,"S. cerevisiae deletion strains, locus YIL147C, strain SLN1, active compounds read low",0.951
same,normalized growth,"S. cerevisiae deletion strains, locus YJL095W, strain BCK1, active compounds read low",0.911
same,normalized growth,"S. cerevisiae deletion strains, locus YJL128C, strain PBS2, active compounds read low",0.956
same,normalized growth,"S. cerevisiae deletion strains, locus YJL157C, strain FAR1, active compounds read low",0.948
same,normalized growth,"S. cerevisiae deletion strains, locus YJR016C, strain ILV3, active compounds read low",0.962
same,normalized growth,"S. cerevisiae deletion strains, locus YJR066W, strain TOR1 (second series), active compounds read low",0.962
same,normalized growth,"S. cerevisiae deletion strains, locus YJR066W, strain TOR1, active compounds read low",0.861
same,normalized growth,"S. cerevisiae deletion strains, locus YKL048C, strain ELM1, active compounds read low",0.894
same,normalized growth,"S. cerevisiae deletion strains, locus YKL067W, strain YNK1, active compounds read low",0.943
same,normalized growth,"S. cerevisiae deletion strains, locus YKL101W, strain HSL1, active compounds read low",0.79
same,normalized growth,"S. cerevisiae deletion strains, locus YKL193C, strain SDS22, active compounds read low",0.964
same,normalized growth,"S. cerevisiae deletion strains, locus YKL203C, strain TOR2, active compounds read low",0.964
same,normalized growth,"S. cerevisiae deletion strains, locus YLR113W, strain HOG1, active compounds read low",0.8 (active)
same,normalized growth,"S. cerevisiae deletion strains, locus YLR133W, strain CKI1, active compounds read low",0.871
same,normalized growth,"S. cerevisiae deletion strains, locus YLR403W, strain SFP1, active compounds read low",0.906
same,normalized growth,"S. cerevisiae deletion strains, locus YML070W, strain DAK1, active compounds read low",0.897
same,normalized growth,"S. cerevisiae deletion strains, locus YMR001C, strain CDC5, active compounds read low",0.957
same,normalized growth,"S. cerevisiae deletion strains, locus YMR205C, strain PFK2 (second series), active compounds read low",0.907
same,normalized growth,"S. cerevisiae deletion strains, locus YMR277W, strain FCP1, active compounds read low",0.968
same,normalized growth,"S. cerevisiae deletion strains, locus YNL006W, strain LST8, active compounds read low",0.973
same,normalized growth,"S. cerevisiae deletion strains, locus YNL020C, strain ARK1, active compounds read low",0.837
same,normalized growth,"S. cerevisiae deletion strains, locus YNL161W, strain CBK1, active compounds read low",0.957
same,normalized growth,"S. cerevisiae deletion strains, locus YNL183C, strain NPR1, active compounds read low",0.814
same,normalized growth,"S. cerevisiae deletion strains, locus YNL207W, strain RIO2, active compounds read low",0.959
same,normalized growth,"S. cerevisiae deletion strains, locus YNL222W, strain SSU72, active compounds read low",0.955
same,normalized growth,"S. cerevisiae deletion strains, locus YNL307C, strain MCK1 (second series), active compounds read low",0.81
same,normalized growth,"S. cerevisiae deletion strains, locus YOL078W, strain AVO1, active compounds read low",0.964
same,normalized growth,"S. cerevisiae deletion strains, locus YOL136C, strain PFK27, active compounds read low",0.878
same,normalized growth,"S. cerevisiae deletion strains, locus YOR061W, strain CKA2, active compounds read low",0.696
same,normalized growth,"S. cerevisiae deletion strains, locus YOR119C, strain RIO1, active compounds read low",0.948
same,normalized growth,"S. cerevisiae deletion strains, locus YOR231W, strain MKK1, active compounds read low",0.879
same,normalized growth,"S. cerevisiae deletion strains, locus YOR329C, strain SCD5, active compounds read low",0.954
same,normalized growth,"S. cerevisiae deletion strains, locus YPL031C, strain PHO85, active compounds read low",0.844
same,normalized growth,"S. cerevisiae deletion strains, locus YPL153C, strain RAD53, active compounds read low",0.88
same,normalized growth,"S. cerevisiae deletion strains, locus YPL204W, strain HRR25, active compounds read low",0.89
same,normalized growth,"S. cerevisiae deletion strains, locus YPL209C, strain IPL1, active compounds read low",0.96
same,normalized growth,"S. cerevisiae deletion strains, locus YPL256C, strain CLN2, active compounds read low",0.712 (active)
same,normalized growth,"S. cerevisiae deletion strains, locus YPR025C, strain CCL1, active compounds read low",0.958
same,normalized growth,"S. cerevisiae deletion strains, locus YPR106W, strain ISR1, active compounds read low",0.961
same,normalized growth,"S. cerevisiae deletion strains, locus YPR111W, strain DBF20, active compounds read low",0.943
same,normalized growth,"S. cerevisiae deletion strains, strain NNK1, active compounds read low",0.966
same,normalized growth,"S. cerevisiae deletion strains, strain TSCII, active compounds read low",0.963
